In PubChem BioAssay AID1159580 (chemical genetic matrix, 2015):
Screen size: about 5,500 compounds; about 2,000 (36%) were called active. About 18% were inconclusive and are not listed. Cut-off read from the data, not from the text of the source: active = normalized growth mostly below about 0.91 (no sharp cut-off); inconclusive = no clear call, values can overlap the other calls; inactive = mostly above about 0.92. This is one part of the list.

Assay: chemical genetic growth profiling, strain panel (AID 1159580);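 note: tested at 20 µM; growth read once vehicle control cultures reached saturation at 30 °C; 1 = growth at the plate median or of vehicle wells; lower values mean less growth of the strain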
Conditions: growth OD
[1] = S. cerevisiae deletion strains, locus YAL013W, strain DEP1, active compounds read low
[2] = S. cerevisiae deletion strains, locus YBR021W, strain FUR4, active compounds read low
[3] = S. cerevisiae deletion strains, locus YBR229C, strain ROT2, active compounds read low
[4] = S. cerevisiae deletion strains, locus YCL029C, strain bik1, active compounds read low
[5] = S. cerevisiae deletion strains, locus YDL035C, strain GPR1, active compounds read low
[6] = S. cerevisiae deletion strains, locus YDL074C, strain BRE1, active compounds read low
[7] = S. cerevisiae deletion strains, locus YDL101C, strain DUN1, active compounds read low
[8] = S. cerevisiae deletion strains, locus YDL134C, strain PPH21, active compounds read low
[9] = S. cerevisiae deletion strains, locus YDL185W, strain tfp1, active compounds read low
[10] = S. cerevisiae deletion strains, locus YDL192W, strain arf1, active compounds read low
[11] = S. cerevisiae deletion strains, locus YDR101C, strain arx1, active compounds read low
[12] = S. cerevisiae deletion strains, locus YDR162C, strain NBP2, active compounds read low
[13] = S. cerevisiae deletion strains, locus YDR318W, strain mcm21, active compounds read low
[14] = S. cerevisiae deletion strains, locus YDR388W, active compounds read low
[15] = S. cerevisiae deletion strains, locus YDR502C, strain sam2, active compounds read low
[16] = S. cerevisiae deletion strains, locus YEL061C, strain CIN8, active compounds read low
[17] = S. cerevisiae deletion strains, locus YER110C, active compounds read low
[18] = S. cerevisiae deletion strains, locus YER155C, strain BEM2, active compounds read low
[19] = S. cerevisiae deletion strains, locus YER167W, strain BCK2, active compounds read low
[20] = S. cerevisiae deletion strains, locus YGL078C, strain dbp3, active compounds read low
[21] = S. cerevisiae deletion strains, locus YGL086W, strain mad1, active compounds read low
[22] = S. cerevisiae deletion strains, locus YGL248W, strain PDE1, active compounds read low
[23] = S. cerevisiae deletion strains, locus YGR078C, strain PAC10, active compounds read low
[24] = S. cerevisiae deletion strains, locus YGR135W, strain pre9, active compounds read low
[25] = S. cerevisiae deletion strains, locus YGR229C, strain SMI1, active compounds read low
[26] = S. cerevisiae deletion strains, locus YGR252W, strain gcn5, active compounds read low
[27] = S. cerevisiae deletion strains, locus YHR030C, strain SLT2, active compounds read low
[28] = S. cerevisiae deletion strains, locus YHR079C, strain IRE1 (second series), active compounds read low
[29] = S. cerevisiae deletion strains, locus YHR094C, strain hxt1, active compounds read low
[30] = S. cerevisiae deletion strains, locus YHR129C, strain ARP1, active compounds read low
[31] = S. cerevisiae deletion strains, locus YHR200W, strain rpn10, active compounds read low
[32] = S. cerevisiae deletion strains, locus YIL066C, strain RNR3, active compounds read low
[33] = S. cerevisiae deletion strains, locus YIL073C, strain SPO22, active compounds read low
[34] = S. cerevisiae deletion strains, locus YIL125W, strain kgd1, active compounds read low
[35] = S. cerevisiae deletion strains, locus YIR030C, strain dcg1, active compounds read low
[36] = S. cerevisiae deletion strains, locus YJL095W, strain BCK1, active compounds read low
[37] = S. cerevisiae deletion strains, locus YJL134W, strain LCB3, active compounds read low
[38] = S. cerevisiae deletion strains, locus YJL168C, strain set2, active compounds read low
[39] = S. cerevisiae deletion strains, locus YJL187C, strain SWE1 (second series), active compounds read low
[40] = S. cerevisiae deletion strains, locus YJR043C, strain POL32, active compounds read low
[41] = S. cerevisiae deletion strains, locus YJR075W, strain HOC1, active compounds read low
[42] = S. cerevisiae deletion strains, locus YKL009W, strain mrt4, active compounds read low
[43] = S. cerevisiae deletion strains, locus YKL068W, active compounds read low
[44] = S. cerevisiae deletion strains, locus YKL085W, strain MDH1 (second series), active compounds read low
[45] = S. cerevisiae deletion strains, locus YKL085W, strain MDH1, active compounds read low
[46] = S. cerevisiae deletion strains, locus YKR001C, strain vps1, active compounds read low
[47] = S. cerevisiae deletion strains, locus YLR039C, strain RIC1, active compounds read low
[48] = S. cerevisiae deletion strains, locus YLR058C, strain SHM2, active compounds read low
[49] = S. cerevisiae deletion strains, locus YLR102C, strain apc9, active compounds read low
[50] = S. cerevisiae deletion strains, locus YLR262C, strain YPT6, active compounds read low
[51] = S. cerevisiae deletion strains, locus YLR268W, strain sec22, active compounds read low
[52] = S. cerevisiae deletion strains, locus YLR330W, strain CHS5, active compounds read low
[53] = S. cerevisiae deletion strains, locus YLR342W, strain FKS1 (second series), active compounds read low
[54] = S. cerevisiae deletion strains, locus YLR371W, strain rom2, active compounds read low
[55] = S. cerevisiae deletion strains, locus YLR418C, strain cdc73, active compounds read low
[56] = S. cerevisiae deletion strains, locus YML016C, strain PPZ1, active compounds read low
[57] = S. cerevisiae deletion strains, locus YML032C, strain rad52, active compounds read low
[58] = S. cerevisiae deletion strains, locus YML124C, strain tub3, active compounds read low
[59] = S. cerevisiae deletion strains, locus YMR078C, strain ctf18, active compounds read low
[60] = S. cerevisiae deletion strains, locus YMR223W, strain ubp8, active compounds read low
[61] = S. cerevisiae deletion strains, locus YMR307W, strain GAS1, active compounds read low
[62] = S. cerevisiae deletion strains, locus YNL067W, strain RPL9B, active compounds read low
[63] = S. cerevisiae deletion strains, locus YNL233W, strain BNI4, active compounds read low
[64] = S. cerevisiae deletion strains, locus YNL250W, strain rad50, active compounds read low
[65] = S. cerevisiae deletion strains, locus YNL271C, strain bni1, active compounds read low
[66] = S. cerevisiae deletion strains, locus YNL298W, strain CLA4, active compounds read low
[67] = S. cerevisiae deletion strains, locus YNL307C, strain MCK1, active compounds read low
[68] = S. cerevisiae deletion strains, locus YNL322C, strain KRE1, active compounds read low
[69] = S. cerevisiae deletion strains, locus YNR052C, strain pop2, active compounds read low
[70] = S. cerevisiae deletion strains, locus YOL012C, strain htz1
[71] = S. cerevisiae deletion strains, locus YOL147C, strain pex11, active compounds read low
[72] = S. cerevisiae deletion strains, locus YOR061W, strain CKA2, active compounds read low
[73] = S. cerevisiae deletion strains, locus YOR069W, strain VPS5, active compounds read low
[74] = S. cerevisiae deletion strains, locus YOR136W, strain idh2, active compounds read low
[75] = S. cerevisiae deletion strains, locus YOR144C, strain elg1, active compounds read low
[76] = S. cerevisiae deletion strains, locus YOR184W, strain ser1, active compounds read low
[77] = S. cerevisiae deletion strains, locus YOR316C, strain cot1, active compounds read low
[78] = S. cerevisiae deletion strains, locus YPR119W, strain clb2, active compounds read low
[79] = S. cerevisiae deletion strains, locus YPR141C, strain kar3, active compounds read low
[80] = S. cerevisiae deletion strains, locus YPR163C, strain tif3, active compounds read low
[81] = S. cerevisiae deletion strains, locus YPR167C, strain met16, active compounds read low
[82] = S. cerevisiae deletion strains, strain wtn01, active compounds read low
[83] = S. cerevisiae strains, strain wild type, active compounds read low

Measured: normalized growth

CCC(C)C(=O)OC1CC2(C)C(c3ccoc3)OC(=O)CC23OC2(C)OC34C(OC(=O)C(C)C)C3(O)C(OC(=O)C5(C)OC5C)C5(C)CC3(O)C(C)(C5C(=O)OC)C14O2 (centres undefined)
inactive: [1] 1.02 | [2] 1.01 | [3] 1 | [4] 1.04 | [5] 0.993 | [6] 1.01 | [7] 1.02 | [8] 1.01 | [9] 1.03 | [10] 1.01 | [11] 1.02 | S. cerevisiae deletion strains, locus YDR150W, strain NUM1, active compounds read low 1.02 | [12] 0.996 | [13] 1.03 | [14] 1.02 | [15] 1.03 | [16] 1.01 | [17] 1.02 | [18] 1.02 | [19] 1.02 | [20] 1.02 | [21] 1 | [22] 1.01 | [23] 1.02 | [24] 1.03 | [25] 1.03 | [26] 0.977 | [27] 1.02 | [28] 1.02 | [29] 1.01 | [30] 1.01 | [31] 1.04 | [32] 1.02 | [33] 1 | [34] 1.01 | [35] 1.02 | [36] 1.04 | [37] 1.01 | [38] 1.02 | [39] 1.03 | [40] 1.04 | [41] 1.03 | [42] 0.994 | [43] 1.01 | [44] 1.01 | [45] 1.01 | S. cerevisiae deletion strains, locus YKL190W, strain CNB1, active compounds read low 1 | [46] 1.01 | [47] 0.862 | [48] 0.999 | [49] 1.01 | [50] 0.77 | [51] 1.05 | [52] 1.08 | [53] 1.01 | [54] 1.03 | [55] 0.985 | [56] 1 | [57] 1.03 | [58] 1.01 | [59] 1.03 | [60] 0.999 | S. cerevisiae deletion strains, locus YMR263W, strain SAP30, active compounds read low 1.04 | [61] 0.923 | [62] 1.03 | S. cerevisiae deletion strains, locus YNL128W, strain TEP1, active compounds read low 1.01 | S. cerevisiae deletion strains, locus YNL153C, strain GIM3, active compounds read low 1.03 | [63] 1.01 | [64] 1.02 | [65] 1.03 | [66] 1.03 | [67] 1.03 | [68] 1.02 | [69] 1.02 | S. cerevisiae deletion strains, locus YOL006C, strain TOP1, active compounds read low 0.923 | [70] 1.81 | [71] 1.03 | [72] 0.991 | [73] 1.01 | [74] 1.01 | [75] 1.01 | [76] 1.04 | [77] 1.02 | S. cerevisiae deletion strains, locus YPL055C, strain LGE1, active compounds read low 1.05 | S. cerevisiae deletion strains, locus YPL241C, strain CIN2, active compounds read low 1.01 | [78] 1.01 | [79] 1.03 | [80] 1.02 | [81] 1.02 | [82] 1.03 | [83] 1

COC(=O)CC1C2(C)CC34OC5(C)OC6(C7/C(=C(/O)C(C)C)C(=O)OC(c8ccoc8)C7(C)C(OC(=O)C(C)C)C(OC)C6(O5)C13C)C(OC)C4(OC)C2OC(C)=O (centres undefined)
inactive: [1] 0.997 | [2] 1.02 | [3] 1 | [4] 0.99 | [5] 1.02 | [6] 1.01 | [7] 1.01 | [8] 1.01 | [9] 0.991 | [10] 0.994 | [11] 0.991 | [12] 1.01 | [13] 0.988 | [14] 0.995 | [15] 0.988 | [16] 0.994 | [17] 0.988 | [18] 1 | [19] 1.02 | [20] 0.979 | [21] 0.975 | [22] 1.01 | [23] 1.02 | [24] 0.987 | [25] 1 | [26] 0.937 | [27] 1.01 | [28] 0.985 | [29] 0.989 | [30] 1.01 | [31] 0.99 | [32] 1.03 | [33] 1.03 | [34] 0.991 | [35] 0.996 | [36] 1.03 | [37] 1.01 | [38] 0.986 | [39] 1.01 | [40] 1.01 | [41] 1.01 | [42] 0.984 | [43] 1 | [44] 1 | [45] 1 | [46] 0.988 | [47] 1.04 | [48] 1.01 | [49] 0.988 | [50] 1.05 | [51] 0.989 | [52] 1.01 | [53] 0.999 | [54] 0.983 | [55] 1.01 | [56] 1 | [57] 0.985 | [58] 0.99 | [59] 0.994 | [60] 0.994 | [61] 1.05 | [62] 1 | [63] 1.04 | [64] 1.02 | [65] 0.992 | [66] 0.987 | [67] 0.996 | [68] 1 | [69] 0.977 | [70] 0.95 | [71] 0.984 | [72] 1.01 | [73] 1.01 | [74] 0.991 | [75] 0.989 | [76] 0.976 | [77] 0.992 | [78] 0.982 | [79] 0.998 | [80] 0.999 | [81] 0.99 | [82] 0.974 | [83] 1.01
